These results are taken from the supplement of paper PMC7695840.

Where a name gives a salt, the structure may show the parent alone.

In one test the test system is Staphylococcus aureus MW2 delta-mecA (mecA-). Nature of the test: normalized GFP fluorescence (growth of mecA- strain) (fraction of control range); higher = more growth of mecA- strain. As to conditions: compound concentration: 150 uM; cefoxitin: subinhibitory; fluorescent label: GFP. Put shortly:
(§1)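 Compound at 150 μM (1.5% DMSO) in 1536-well plates received 5 µL/well of pre-induced S. aureus MW2 cells mixed 1:1, gene-carrying with DsRed and gene-deleted with GFP, in LB with a daily-set subinhibitory antibiotic dose, single replicate. After 20 h unshaken at 37 °C, 90% humidity, DsRed (540/590) and GFP (485/520) were measured and scaled per plate between single-strain control medians. Plates with high untreated ratios and rows with DsRed/GFP >10 were excluded.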
For `OC[C@H]1O[C@@H](c2ccc(Cl)c(Cc3ccc(O[C@H]4CCOC4)cc3)c2)[C@H](O)[C@@H](O)[C@@H]1O`, the “normalized GFP fluorescence” value worked out at 0.499.
Same read-out and setting: with `CCN1CCCC(OC(=O)C(c2ccccc2)c2ccccc2)C1` (stereo not drawn) the figure was 0.427.
On the same count and under the same terms, with `C[n+]1ccccc1C=NO` the figure was 0.166.
Regarding `Nc1ccn([C@H]2CC[C@@H](CO)O2)c(=O)n1`, the “normalized GFP fluorescence” value was determined as 0.265.
Turning to `Cc1cn(-c2cc(NC(=O)c3ccc(C)c(Nc4nccc(-c5cccnc5)n4)c3)cc(C(F)(F)F)c2)cn1` [Nilotinib (AMN-107)], the “normalized GFP fluorescence” value was determined as 0.547.
On the same count and under the same terms, then `CCCN(CCC)S(=O)(=O)c1ccc(C(=O)O)cc1`, with 0.462; and `CN(C)CCOC(C)(c1ccccc1)c1ccccn1` (stereo not drawn), with 0.411; and `CNCC[C@@H](Oc1ccccc1C)c1ccccc1`, with 0.319.
Turning to `O=C([O-])C(O)[C@H](O)[C@@H](O)[C@H](O)[C@H](O)CO.O=C([O-])C(O)[C@H](O)[C@@H](O)[C@H](O)[C@H](O)CO.[Ca+2]` (stereo partly drawn), the “normalized GFP fluorescence” value stood at 0.35.
The same measure, in the same setting: with `CCC1=C[C@@H]2CN(C1)Cc1c([nH]c3ccccc13)[C@@](C(=O)OC)(c1cc3c(cc1OC)N(C)[C@H]1[C@@](O)(C(=O)OC)[C@H](OC(C)=O)[C@]4(CC)C=CCN5CC[C@]31[C@@H]54)C2` [Vinorelbine (Navelbine)] the figure was 0.108; with `CN(C)c1nc(N(C)C)nc(N(C)C)n1`, 0.159; with `CC(C)[C@H](N)C(=O)OCC(CO)OCn1cnc2c(=O)nc(N)[nH]c21` (stereo partly drawn), 0.546.
On the same count and under the same terms, with `COCCCN1CCC(NC(=O)c2cc(Cl)c(N)c3c2OCC3)CC1` [Prucalopride] the figure was 0.256; with `O=C(c1ccc(F)cc1)C1CCN(CCn2c(=O)[nH]c3ccccc3c2=O)CC1`, 0.217; with `Nc1nc(Cl)nc2c1ncn2[C@H]1C[C@H](O)[C@@H](CO)O1` [Cladribine], 0.546.
`CC(C[N+](C)(C)C)OC(N)=O` (stereo not drawn): the “normalized GFP fluorescence” value came out at 0.554.
As for `CC(CN1c2ccccc2Sc2ccccc21)N(C)C` (stereo not drawn), the “normalized GFP fluorescence” value is -0.00976.
On the same count and under the same terms, then `CC(C)(C)NCC(O)c1cc(O)cc(O)c1` (stereo not drawn), with 0.587.
The same measure, in the same setting: then `CN1CCC[C@@H]1CCO[C@](C)(c1ccccc1)c1ccc(Cl)cc1` [Clemastine Fumarate], with 0.00687; and `CC[C@]1(O)C[C@H]2CN(CCc3c([nH]c4ccccc34)[C@@](C(=O)OC)(c3cc4c(cc3OC)N(C=O)[C@H]3[C@@](O)(C(=O)OC)[C@H](OC(C)=O)[C@]5(CC)C=CCN6CC[C@]43[C@@H]65)C2)C1`, with 0.501.
Still for that read-out and setting: then `CS(=O)(=O)CCNCc1ccc(-c2ccc3ncnc(Nc4ccc(OCc5cccc(F)c5)c(Cl)c4)c3c2)o1` [Lapatinib Ditosylate (Tykerb)], with -0.0239; and `CC(=O)Nc1c(I)c(NC(C)=O)c(I)c(C(=O)O)c1I`, with 0.477; and `COc1cc(NC(C)CCCN)c2ncccc2c1` (stereo not drawn), with -0.00346.
For `C/C=C/c1ccc(OC)cc1`, the “normalized GFP fluorescence” value worked out at 0.443.
Still for that read-out and setting: with `CCc1nn(CCCN2CCN(c3cccc(Cl)c3)CC2)c(=O)n1CCOc1ccccc1` the figure was 0.108.
Regarding `CCOC(=O)O[C@]1(C(=O)OCCl)CC[C@H]2[C@@H]3CCC4=CC(=O)C=C[C@]4(C)[C@H]3[C@@H](O)C[C@@]21C` [Loteprednol etabonate], the “normalized GFP fluorescence” value is 0.281.
With `CC1=C(/C=C/C(C)=C/C=C/C(C)=C\C(=O)O)C(C)(C)CCC1`, the “normalized GFP fluorescence” value stood at 0.0602.
Still for that read-out and setting: with `CCN1C(=O)NC(c2ccccc2)C1=O` (stereo not drawn) the figure was 0.469.
Same read-out and setting: then `Cc1ccc(C(=O)c2ccc(CC(=O)O)n2C)cc1`, with 0.421.
As for `CC(=O)OCC(=O)[C@@]1(OC(C)=O)[C@@H](C)C[C@H]2[C@@H]3C[C@H](F)C4=CC(=O)C=C[C@]4(C)[C@@]3(F)[C@@H](O)C[C@@]21C`, the “normalized GFP fluorescence” value is 0.256.
Still for that read-out and setting: then `CCC(=O)NCC[C@@H]1CCc2ccc3c(c21)CCO3`, with 0.8; and `CC(C)(C)NC(=O)[C@H]1CC[C@H]2[C@@H]3CC[C@H]4NC(=O)C=C[C@]4(C)[C@H]3CC[C@]12C`, with 0.27; and `CC1=Nc2ccc(Cl)cc2S(=O)(=O)N1`, with 0.259.
Consider `COc1ccc2c(c1OC)C(=O)O[C@@H]2[C@H]1c2c(cc3c(c2OC)OCO3)CCN1C`, for which the “normalized GFP fluorescence” value came to 0.473.
For the molecule `Clc1ccc2c(c1)CCc1cccnc1C2=C1CCNCC1` [Desloratadine], the “normalized GFP fluorescence” value worked out at 0.102.
As to `CCCC(=O)Nc1ccc(OCC(O)CNC(C)C)c(C(C)=O)c1` (stereo not drawn), the “normalized GFP fluorescence” value came to 0.332.
Same read-out and setting: with `O=C(O)C[C@H](O)C[C@H](O)/C=C/c1c(C2CC2)nc2ccccc2c1-c1ccc(F)cc1` [Pitavastatin calcium (Livalo)] the figure was -0.0148; with `CCN(CC)C(=O)C1(c2ccccc2)CC1CN` (stereo not drawn), 0.155.
For `NCCCC[C@H](N[C@@H](CCc1ccccc1)C(=O)O)C(=O)N1CCC[C@H]1C(=O)O`, the “normalized GFP fluorescence” value was 0.972.

In a further test the test system is Staphylococcus aureus MW2 (mecA+). As to the kind of experiment: normalized DsRed fluorescence (growth of mecA+ strain) (fraction of control range); higher = more growth of mecA+ strain. As to conditions: compound concentration: 150 uM; cefoxitin: subinhibitory; fluorescent label: DsRed. Put shortly:
as §1
As to `OC[C@H]1O[C@@H](c2ccc(Cl)c(Cc3ccc(O[C@H]4CCOC4)cc3)c2)[C@H](O)[C@@H](O)[C@@H]1O`, the “normalized DsRed fluorescence” value came to 0.698.
With `CCN1CCCC(OC(=O)C(c2ccccc2)c2ccccc2)C1` (stereo not drawn), the “normalized DsRed fluorescence” value worked out at 0.501.
The same measure, in the same setting: with `C[n+]1ccccc1C=NO` the figure was 0.637; with `Nc1ccn([C@H]2CC[C@@H](CO)O2)c(=O)n1`, 0.779.
Still for that read-out and setting: then `Cc1cn(-c2cc(NC(=O)c3ccc(C)c(Nc4nccc(-c5cccnc5)n4)c3)cc(C(F)(F)F)c2)cn1` [Nilotinib (AMN-107)], with 0.566; and `CCCN(CCC)S(=O)(=O)c1ccc(C(=O)O)cc1`, with 0.343; and `CN(C)CCOC(C)(c1ccccc1)c1ccccn1` (stereo not drawn), with 0.892.
Same read-out and setting: with `CNCC[C@@H](Oc1ccccc1C)c1ccccc1` the figure was 0.638; with `O=C([O-])C(O)[C@H](O)[C@@H](O)[C@H](O)[C@H](O)CO.O=C([O-])C(O)[C@H](O)[C@@H](O)[C@H](O)[C@H](O)CO.[Ca+2]` (stereo partly drawn), 0.718; with `CCC1=C[C@@H]2CN(C1)Cc1c([nH]c3ccccc13)[C@@](C(=O)OC)(c1cc3c(cc1OC)N(C)[C@H]1[C@@](O)(C(=O)OC)[C@H](OC(C)=O)[C@]4(CC)C=CCN5CC[C@]31[C@@H]54)C2` [Vinorelbine (Navelbine)], 0.921.
On to `CN(C)c1nc(N(C)C)nc(N(C)C)n1`, for which the “normalized DsRed fluorescence” value was determined as 0.887.
On to `CC(C)[C@H](N)C(=O)OCC(CO)OCn1cnc2c(=O)nc(N)[nH]c21` (stereo partly drawn), for which the “normalized DsRed fluorescence” value was 0.722.
On the same count and under the same terms, then `COCCCN1CCC(NC(=O)c2cc(Cl)c(N)c3c2OCC3)CC1` [Prucalopride], with 0.927; and `O=C(c1ccc(F)cc1)C1CCN(CCn2c(=O)[nH]c3ccccc3c2=O)CC1`, with 0.83; and `Nc1nc(Cl)nc2c1ncn2[C@H]1C[C@H](O)[C@@H](CO)O1` [Cladribine], with 0.824.
`CC(C[N+](C)(C)C)OC(N)=O` (stereo not drawn): the “normalized DsRed fluorescence” value was found to be 0.879.
`CC(CN1c2ccccc2Sc2ccccc21)N(C)C` (stereo not drawn): the “normalized DsRed fluorescence” value was determined as 0.917.
On the same count and under the same terms, with `CC(C)(C)NCC(O)c1cc(O)cc(O)c1` (stereo not drawn) the figure was 0.611; with `CN1CCC[C@@H]1CCO[C@](C)(c1ccccc1)c1ccc(Cl)cc1` [Clemastine Fumarate], 0.338.
As to `CC[C@]1(O)C[C@H]2CN(CCc3c([nH]c4ccccc34)[C@@](C(=O)OC)(c3cc4c(cc3OC)N(C=O)[C@H]3[C@@](O)(C(=O)OC)[C@H](OC(C)=O)[C@]5(CC)C=CCN6CC[C@]43[C@@H]65)C2)C1`, the “normalized DsRed fluorescence” value came out at 0.633.
The same measure, in the same setting: then `CS(=O)(=O)CCNCc1ccc(-c2ccc3ncnc(Nc4ccc(OCc5cccc(F)c5)c(Cl)c4)c3c2)o1` [Lapatinib Ditosylate (Tykerb)], with 1.52.
As to `CC(=O)Nc1c(I)c(NC(C)=O)c(I)c(C(=O)O)c1I`, the “normalized DsRed fluorescence” value was found to be 1.13.
Same read-out and setting: with `COc1cc(NC(C)CCCN)c2ncccc2c1` (stereo not drawn) the figure was 0.672; with `C/C=C/c1ccc(OC)cc1`, 0.71; with `CCc1nn(CCCN2CCN(c3cccc(Cl)c3)CC2)c(=O)n1CCOc1ccccc1`, 0.736.
Same read-out and setting: with `CCOC(=O)O[C@]1(C(=O)OCCl)CC[C@H]2[C@@H]3CCC4=CC(=O)C=C[C@]4(C)[C@H]3[C@@H](O)C[C@@]21C` [Loteprednol etabonate] the figure was 0.603; with `CC1=C(/C=C/C(C)=C/C=C/C(C)=C\C(=O)O)C(C)(C)CCC1`, 0.671; with `CCN1C(=O)NC(c2ccccc2)C1=O` (stereo not drawn), 1.21.
The same measure, in the same setting: then `Cc1ccc(C(=O)c2ccc(CC(=O)O)n2C)cc1`, with 0.279; and `CC(=O)OCC(=O)[C@@]1(OC(C)=O)[C@@H](C)C[C@H]2[C@@H]3C[C@H](F)C4=CC(=O)C=C[C@]4(C)[C@@]3(F)[C@@H](O)C[C@@]21C`, with 1.11.
On to `CCC(=O)NCC[C@@H]1CCc2ccc3c(c21)CCO3`, for which the “normalized DsRed fluorescence” value is 0.671.
On the same count and under the same terms, then `CC(C)(C)NC(=O)[C@H]1CC[C@H]2[C@@H]3CC[C@H]4NC(=O)C=C[C@]4(C)[C@H]3CC[C@]12C`, with 0.691.
Same read-out and setting: with `CC1=Nc2ccc(Cl)cc2S(=O)(=O)N1` the figure was 0.639; with `COc1ccc2c(c1OC)C(=O)O[C@@H]2[C@H]1c2c(cc3c(c2OC)OCO3)CCN1C`, 0.698; with `Clc1ccc2c(c1)CCc1cccnc1C2=C1CCNCC1` [Desloratadine], 0.936.
Turning to `CCCC(=O)Nc1ccc(OCC(O)CNC(C)C)c(C(C)=O)c1` (stereo not drawn), the “normalized DsRed fluorescence” value amounted to 0.62.
Take `O=C(O)C[C@H](O)C[C@H](O)/C=C/c1c(C2CC2)nc2ccccc2c1-c1ccc(F)cc1` [Pitavastatin calcium (Livalo)]: the “normalized DsRed fluorescence” value turned out to be 0.559.
Still for that read-out and setting: then `CCN(CC)C(=O)C1(c2ccccc2)CC1CN` (stereo not drawn), with 0.617.
Still for that read-out and setting: with `NCCCC[C@H](N[C@@H](CCc1ccccc1)C(=O)O)C(=O)N1CCC[C@H]1C(=O)O` the figure was 0.642.
